Assay results taken from PubChem BioAssay (Tox21).
“And” between values parts separate entries of the source, which are not always exact repeats. Equal entries are not always repeated. Inconclusive results are not listed. Where a call stands in place of a potency, no number is given. The source holds several records for some structures; these can differ, active in one and inactive in another. Values without a mark were called inactive. The source made the active and inactive calls. The call rests on the fitted dose curve; in most records, active means well fitted curve in the direction sought with a large enough effect in the repeat runs; inconclusive means weak or mixed curves; inactive means no such curve, though single readings can be large; an effect the other way counts as inactive or inconclusive.

Legend:
[1] = A CellTox Green Cytotoxicity Assay to monitor cytotoxicity in HEK293 cells - 40 hour (AID 1224871); further: nearly all actives have a fitted effect of over 45% in size; further: potency means the concentration at half of the fitted maximal effect
Method in brief: (§1)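 Dead-cell fluorescence measured kinetically: asymmetric cyanine dye, HEK293, 600 cells/well, 5 h settle, 23 nL cpd/DMSO, 37 C, reads 0–40 h every 8 h.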

[2] = qHTS RealTime-Glo MT Cell Viability Assay in HEK293 cells - 16 hour (AID 1224872); further: top concentration of the series differs between compounds; nearly all actives have a fitted effect of over 50% in size
Method in brief: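 Cells + reagent dispensed (600 cells/well, HEK293) → 5 h at 37 C/5% CO2 → 23 nL compound in DMSO pinned → 40 h at 37 C → luminescence read at 0, 8, 16, 24, 32, 40 h.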

[3] = qHTS RealTime-Glo MT Cell Viability Assay in HepG2 cells - 8 hour (AID 1224873); further: nearly all actives have a fitted effect of over 55% in size
Method in brief: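 HepG2 cells mixed with RealTime-Glo MT reagents (NanoLuc plus cell-permeant prosubstrate) were seeded at 600 cells/well, incubated 5 h at 37 C/5% CO2, then pinned with compounds in DMSO; nonlytic luminescence tracked viability during 40 h treatment.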

[4] = qHTS RealTime-Glo MT Cell Viability Assay in HEK293 cells - 40 hour (AID 1224874); conditions: RealTime-Glo luminescence; max response: hits give low values; further: nearly all actives have a fitted effect of over 50% in size; further: potency means the concentration at half of the fitted maximal effect
Method in brief: (§2)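 600 HEK293 cells per well, dispensed already mixed with RealTime-Glo MT reagents. Compound dosing came 5 h later. The same wells were read for luminescence at 0, 8, 16, 24, 32 and 40 h of exposure at 37 C.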

[5] = A CellTox Green Cytotoxicity Assay to monitor cytotoxicity in HEK293 cells - 24 hour (AID 1224875); further: series mostly up to about 77 µM; nearly all actives have a fitted effect of over 45% in size
Method in brief: as §1

[6] = A CellTox Green Cytotoxicity Assay to monitor cytotoxicity in HepG2 cells - 16 hour (AID 1224876); further: nearly all actives have a fitted effect of over 45% in size
Method in brief: (§3)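 First, HepG2 cells (600/well) mixed with reagent were plated; second, after 5 h at 37 C they received compounds via pintool; third, fluorescence was measured at 0 h through 40 h at 8 h intervals.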

[7] = qHTS RealTime-Glo MT Cell Viability Assay in HepG2 cells - 32 hour (AID 1224877); further: nearly all actives have a fitted effect of over 55% in size
Method in brief: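 Real-time, nonlytic viability: 600 HepG2 cells/well mixed with NanoLuc enzyme plus prosubstrate; 5 h settle, compound (DMSO) added by pintool; luminescence monitored over 40 h at 37 C.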

[8] = A CellTox Green Cytotoxicity Assay to monitor cytotoxicity in HepG2 cells - 24 hour (AID 1224878); further: nearly all actives have a fitted effect of over 45% in size
Method in brief: as §3

[9] = A CellTox Green Cytotoxicity Assay to monitor cytotoxicity in HepG2 cells - 40 hour (AID 1224879); further: nearly all actives have a fitted effect of over 40% in size
Method in brief: as §3

[10] = qHTS RealTime-Glo MT Cell Viability Assay in HEK293 cells - 0 hour (AID 1224880)
Method in brief: as §2

Structure (SMILES)	Potency [1]	Potency [2]	Potency [3]	max response [4]	Potency [5]	outcome [6]	outcome [7]	Potency [8]	Potency [9]	outcome [10]	Potency [4]
CCCCOC(=O)c1ccc(N)cc1	inactive	inactive	inactive	0.814%	inactive	inactive	inactive	inactive	inactive	inactive	–
CCCCCCCCCCCC(=O)OC	inactive	inactive	inactive	-2.49% and 7.82%	inactive	inactive	inactive	–	inactive	inactive	–
CCCCCCCCCCN	inactive	inactive	inactive	0.163% and 1.85%	inactive	inactive	inactive	–	–	inactive	–
CC(=O)OC1CC(C)OC(C)O1 (configuration not stated)	inactive	inactive	inactive	5.08% and 9.58%	inactive	inactive	inactive	inactive	–	inactive	–
Nc1ccc(Cl)c(N)c1	inactive	inactive	inactive	-8.1% and -8.99%	inactive	inactive	inactive	inactive	inactive	inactive	–
c1ccc(Oc2ccccc2)cc1	50.5 µM (active)	inactive	inactive	-2.3% and -6.04%	inactive	inactive	inactive	inactive	inactive	inactive	–
CNC(=S)N(C)C	inactive	inactive	inactive	3.02%	inactive	inactive	inactive	inactive	inactive	inactive	11.6 µM (active)
O=[N+]([O-])c1ccc2nc[nH]c2c1	inactive	inactive	inactive	4.04% and -21.2%	inactive	inactive	inactive	inactive	–	inactive	–
CCOCCOCCOCCO	inactive	inactive	inactive	3.42% and 9.26%	inactive	inactive	inactive	inactive	inactive	inactive	–
CC(CCO)CC(C)(C)C (configuration not stated)	inactive	inactive	inactive	-6.13% and 0.884%	inactive	inactive	inactive	–	inactive	inactive	–
C=Cc1ccc(C)cc1	inactive	inactive	inactive	-4.48% and 7.7%	inactive	inactive	inactive	inactive	inactive	inactive	–
CCOC(=O)n1ccn(C)c1=S	inactive	inactive	inactive	1.12% and 2.41%	inactive	inactive	inactive	inactive	–	inactive	–
CC(C)c1cccc(C(C)C)c1	inactive	inactive	inactive	2.88% and 7.17%	inactive	inactive	inactive	–	inactive	inactive	–
CC1(C)CC(N)CC(C)(CN)C1 (configuration not stated)	inactive	inactive	inactive	-9.67% and 2.41%	inactive	inactive	inactive	–	inactive	inactive	–
CCCOC(=O)c1ccccc1	inactive	inactive	inactive	4.73% and -2.32%	inactive	inactive	inactive	inactive	inactive	inactive	–
COCCCN	inactive	inactive	inactive	3.35% and 3.08%	inactive	inactive	inactive	–	inactive	inactive	–
CC(C)=CCl	inactive	inactive	inactive	8.16% and 2.09%	inactive	inactive	inactive	inactive	inactive	inactive	–
O=C(O)c1cc2ccccc2cc1O	inactive	inactive	inactive	-2.62% and 6.1%	inactive	inactive	inactive	inactive	–	inactive	–
COc1ccc([N+](=O)[O-])cc1N	inactive	inactive	inactive	-5.95% and 0.4%	inactive	inactive	inactive	inactive	inactive	inactive	–
CN(C)c1ccc(O)c2c1C[C@H]1C[C@H]3[C@H](N(C)C)C(=O)C(C(N)=O)=C(O)[C@@]3(O)C(=O)C1=C2O	inactive	inactive	inactive	-2.64% and -1.12%	inactive	inactive	inactive	–	inactive	inactive	–
CC(C)(Oc1ccc(CCNC(=O)c2ccc(Cl)cc2)cc1)C(=O)O	inactive	inactive	inactive	3% and 2.4%	inactive	inactive	inactive	inactive	–	inactive	–
CC(C)CCCCCCCOC(=O)CCCCC(=O)OCCCCCCCC(C)C	inactive	inactive	inactive	-6.27% and 3.22%	inactive	inactive	inactive	inactive	inactive	inactive	–
NC(=S)NNC(N)=S	inactive	inactive	inactive	7.65% and -11.1%	inactive	inactive	inactive	inactive	–	inactive	–
